ELG1 DNA repair = ELG1-dependent DNA repair inhibition; HEK293T ELG1-luciferase reporter, luminescence, 16 h; DNA damage induced by 5-fluorouridine; Potency, µM (titrated, usually from 46.1 µM), hits mostly inhibitors; hit rate 2.3% among 330,000; AID 504467; also: nearly all actives have a fitted effect of over 55% in size
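Step one: seed 2,000 cells per well. Step two: pin-transfer compound or DMSO alongside 5-fluorouridine. Step three: incubate 16 hr, 37 °C, 5% CO2. Step four: add ONE-Glo, wait 30 min, read luminescence.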
ELG1 genotoxic = inducers of genotoxicity in HEK293T ELG1-luciferase cells; HEK293T ELG1-luciferase reporter, luminescence, 16 h; Potency, µM (series often up to 46 µM), hits mostly activators; hit rate 1.3% among 330,000; also: nearly all actives have a fitted effect of over 60% in size
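Genotoxic stress is detected as increased luminescence from luciferase-tagged ELG1 in HEK293T cells, measured with ONE-Glo after a 16 hr treatment at 37 °C.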
FLuc counter = inhibits or activates purified firefly luciferase, miR-21 counter-screen; purified FLuc, Km substrates, luminescence inhibition; hit rate 6.9% among 360,000; Potency, µM (highest dose often 57.5 µM), hits mostly inhibitors; also: nearly all actives have a fitted effect of over 55% in size
Target sequence (P08659 whole entry, looked up): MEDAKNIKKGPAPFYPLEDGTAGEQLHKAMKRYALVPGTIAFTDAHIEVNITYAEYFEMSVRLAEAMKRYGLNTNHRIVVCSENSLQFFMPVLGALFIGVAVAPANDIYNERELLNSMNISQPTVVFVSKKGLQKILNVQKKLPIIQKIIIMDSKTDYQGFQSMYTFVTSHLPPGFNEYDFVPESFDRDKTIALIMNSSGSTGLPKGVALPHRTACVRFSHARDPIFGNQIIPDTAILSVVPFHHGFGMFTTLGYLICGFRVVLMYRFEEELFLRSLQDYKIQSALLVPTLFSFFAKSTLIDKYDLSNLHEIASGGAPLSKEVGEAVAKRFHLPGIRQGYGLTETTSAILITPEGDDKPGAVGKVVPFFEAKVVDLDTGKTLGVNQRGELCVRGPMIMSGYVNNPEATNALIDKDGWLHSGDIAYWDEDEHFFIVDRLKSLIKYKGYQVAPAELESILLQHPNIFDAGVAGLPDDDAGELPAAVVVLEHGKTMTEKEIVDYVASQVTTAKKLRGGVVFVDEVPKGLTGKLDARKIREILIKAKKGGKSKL
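Purified P. pyralis luciferase (10nM final) with 10uM D-luciferin and 10uM ATP (Km levels) in 50mM Tris acetate pH 7.5, 10mM Mg acetate, 0.01% Tween-20, 0.05% BSA; qHTS 6-point titration, ~60 µM downward; luminescence read.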
NPC1 prom act = activates the NPC1 promoter. Potency, µM (top dose mostly 9.22 µM), most hits filed as activators. AID 485313. Huh7 NPC1 promoter luciferase reporter, 24 h. hit rate 2.4% among 320,000; also: nearly all actives have a fitted effect of over 60% in size
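Stable NPC1-promoter luciferase Huh7 line; cpd (DMSO) 24 h, 37 °C, 5% CO2; Amplite luciferase reagent 10 min RT; luminescence readout. qHTS format.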
SMN2 splice up = SMN2 splice variant enhancement; HEK293 SMN2-luciferase splicing reporter, luminescence, 30-36 h; Potency, µM (titrated, usually from 46.1 µM), hits mostly activators; hit rate 2.8% among 210,000; AID 1458; also: nearly all actives have a fitted effect of over 55% in size
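HEK293 cells carry an SMN2 […]–luciferase reporter in which exon 7 inclusion puts luciferase in frame. Cells were plated 10-12 h before compound addition, then incubated 30-36 h at 37C. ONE-Glo luminescence was read; sodium butyrate at 4.5 mM final served as control.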
Rab9 prom act = activators of Rab9 promoter | Huh7 Rab9 promoter-luciferase reporter, luminescence, 24 h | Potency, µM (titrated, usually from 9.22 µM), most hits filed as activators | hit rate 2.8% among 320,000; also: nearly all actives have a fitted effect of over 60% in size
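Measured in stably transfected Huh7 cells bearing a Rab9 promoter–luciferase construct: 24 h compound treatment at 37 °C, followed by luminescence detection.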
Hits are given with their value; [ ] = another dose, or the depositor's remark. Most compounds without a hit are left out; they make up all but 9.2% or so of the library. Calls follow the shape of the dose curve; as a rule, active = well fitted curve in the direction sought with a large enough effect; inconclusive = small, poorly fitted or top-dose-only effect, or another doubt; inactive = no such curve, though single readings can be large; an effect the other way counts as inactive or inconclusive.

`N#Cc1ccncc1S(=O)c1ccc(Cl)cc1` (stereo not drawn) gave ELG1 DNA repair inactive, ELG1 genotoxic inactive, FLuc counter inactive, NPC1 prom act inactive and Rab9 prom act inactive.
`CN1CCN(c2nc3ccccc3nc2C(C#N)S(=O)(=O)c2ccccc2)CC1` (stereo not drawn) gave ELG1 DNA repair 8.2µM, ELG1 genotoxic inactive, FLuc counter inactive, NPC1 prom act inactive and Rab9 prom act inactive.
For COc1ccccc1OCCCn1c(C2CC(=O)N(c3ccccc3Cl)C2)nc2ccccc21 (stereo not drawn) the results were FLuc counter 17µM and SMN2 splice up inactive.
For Cc1nnc(SCC(=O)Nc2nsc(-c3ccc(C(C)(C)C)cc3)n2)s1 the results were ELG1 DNA repair inconclusive, ELG1 genotoxic 3.3µM, FLuc counter 11µM, NPC1 prom act 1.4µM, SMN2 splice up 11µM and Rab9 prom act 1.4µM.
For Cc1cc(-c2ccccc2)cc(-c2ccccc2)[n+]1C the results were ELG1 DNA repair 11.6µM, ELG1 genotoxic inactive, FLuc counter inactive, NPC1 prom act inactive, SMN2 splice up inactive and Rab9 prom act inactive.
`CC(C)(C)c1ccc(OCC(=O)NNC(=S)NC(=O)c2ccccc2[N+](=O)[O-])c(Br)c1` gave ELG1 DNA repair inactive, ELG1 genotoxic inactive, FLuc counter 27µM, NPC1 prom act inactive and Rab9 prom act inactive.
Cc1cnc(NC(=O)COc2ccccc2Cl)s1 was read as ELG1 DNA repair inconclusive, ELG1 genotoxic inconclusive, FLuc counter 0.27µM, NPC1 prom act 0.1µM, SMN2 splice up 0.79µM and Rab9 prom act 0.25µM.
`COc1ccc(C(=O)NCCn2ccc3ccccc32)cc1` gave ELG1 DNA repair inconclusive, ELG1 genotoxic inconclusive, FLuc counter 10.7µM, NPC1 prom act inconclusive, SMN2 splice up 12.6µM and Rab9 prom act 1.41µM.
For O=C(Nc1ccccc1)Nc1nc(-c2ccccc2)cs1 the results were ELG1 DNA repair inactive, ELG1 genotoxic inactive, FLuc counter inconclusive, NPC1 prom act inactive and Rab9 prom act inactive.
For Cc1cccc(NC(=O)c2ccc(Cl)nc2)n1 the results were ELG1 DNA repair inconclusive, ELG1 genotoxic inactive, FLuc counter inactive, NPC1 prom act inactive and Rab9 prom act inactive.
For Cc1ccc2nc(-c3ccc(NC(=O)CSc4nccc(=O)[nH]4)cc3)sc2c1 the results were ELG1 DNA repair inconclusive, ELG1 genotoxic inconclusive, FLuc counter 2.7µM, NPC1 prom act 1.4µM, SMN2 splice up 8.9µM and Rab9 prom act 0.4µM.
For CN(C)S(=O)(=O)Oc1cccc(C(=O)Nc2cccc(Cl)c2)c1 the results were ELG1 DNA repair inconclusive, ELG1 genotoxic inactive, FLuc counter 13µM, NPC1 prom act inconclusive, SMN2 splice up inconclusive and Rab9 prom act inconclusive.
For O=C(c1cc(-c2ccc(Cl)c(Cl)c2)on1)N1CCN(c2ccccc2)CC1 the results were ELG1 DNA repair inconclusive, ELG1 genotoxic inactive, FLuc counter inconclusive, NPC1 prom act inactive, SMN2 splice up inactive and Rab9 prom act inactive.
Screening COCCN(Cc1cc2cc(C)ccc2n2nnnc12)C(=S)Nc1ccc(C)cc1 returned ELG1 DNA repair 16µM, ELG1 genotoxic inactive, FLuc counter inactive, NPC1 prom act inactive, SMN2 splice up inactive and Rab9 prom act inactive.
`CNC(=O)COC(=O)/C=C/c1c(C)nn(-c2ccccc2)c1C` gave ELG1 DNA repair inactive, ELG1 genotoxic inactive, FLuc counter inactive, NPC1 prom act inactive, SMN2 splice up inactive and Rab9 prom act inactive.
Cc1cccc(N(C(=O)c2snc(C(N)=O)c2N)C(C(=O)NCC2CCCO2)c2ccc(N(C)C)cc2)c1C (stereo not drawn) was read as ELG1 DNA repair inactive, ELG1 genotoxic inactive, FLuc counter inactive, NPC1 prom act inactive and Rab9 prom act inactive.
For COc1ccc(S(=O)(=O)NCc2ccc3c(c2)CCN3C(C)=O)cc1OC the results were FLuc counter inactive.
`O=C(N/N=C/c1c[nH]c2ccccc12)c1ccn[nH]1` gave ELG1 DNA repair inconclusive, ELG1 genotoxic inactive, FLuc counter 21µM, NPC1 prom act inactive, SMN2 splice up inactive and Rab9 prom act inconclusive.
Screening CC(C)N(C(=O)N1CCC(c2nc(-c3ccncc3)no2)CC1)C(C)C returned ELG1 DNA repair 16µM, ELG1 genotoxic inconclusive, FLuc counter inactive, NPC1 prom act inactive, SMN2 splice up inactive and Rab9 prom act inactive.
For CCNc1nc(NCC)n2c(SCC(=O)Nc3cc(OC)ccc3OC)nnc2n1 the results were ELG1 DNA repair inactive, ELG1 genotoxic inactive, FLuc counter inactive, NPC1 prom act inactive and Rab9 prom act inactive.
For COc1ccc(OC)c(S(=O)(=O)Nc2cc(C)on2)c1 the results were ELG1 DNA repair inactive, ELG1 genotoxic inactive, FLuc counter inactive, NPC1 prom act inactive and Rab9 prom act inactive.
`Cc1cccc(C(=O)NC(=S)NNC(=O)c2cccs2)c1` gave ELG1 DNA repair 21µM, ELG1 genotoxic inactive, FLuc counter inactive, NPC1 prom act inactive, SMN2 splice up inactive and Rab9 prom act inactive.
C/C(=N\NC(=O)COc1ccc2ccccc2c1)c1cccs1 was read as ELG1 DNA repair inactive, ELG1 genotoxic inactive, FLuc counter inconclusive, NPC1 prom act inactive and Rab9 prom act inactive.
Screening O=C(CCl)Nc1cc(S(=O)(=O)N2CCCCCC2)ccc1Cl returned ELG1 DNA repair inconclusive, ELG1 genotoxic inactive, FLuc counter inactive, NPC1 prom act inactive, SMN2 splice up inactive and Rab9 prom act inactive.
Screening O=C1NC(c2ccc(Cl)cc2)Oc2ccccc21 (stereo not drawn) returned ELG1 DNA repair inactive, ELG1 genotoxic inactive, FLuc counter inactive, NPC1 prom act inactive and Rab9 prom act inactive.
CCN(CC)S(=O)(=O)c1cccc(C(=O)Nc2nc3cc4c(cc3s2)OCCO4)c1 was read as ELG1 DNA repair 12µM, ELG1 genotoxic inactive, FLuc counter 9.5µM, NPC1 prom act inactive, SMN2 splice up inactive and Rab9 prom act inactive.
Screening CCCN1C(=O)S/C(=C\c2ccc(N3CCOCC3)o2)C1=O returned ELG1 DNA repair inconclusive, ELG1 genotoxic inconclusive, FLuc counter inconclusive, NPC1 prom act inactive, SMN2 splice up inactive and Rab9 prom act inconclusive.
`COc1cc(OC)c(NC(=O)CC(c2cccs2)N2Cc3ccccc3C2=O)cc1Cl` (stereo not drawn) gave FLuc counter inactive.
For COC(=O)N1c2ccccc2C23[C@@H]4CN5CCC[C@]6(CCC12C(O)(C6)C4=O)[C@H]53 the results were SMN2 splice up inactive.
For O=C(Nc1nccs1)c1ccc(-c2ccc(F)c(Cl)c2)o1 the results were ELG1 DNA repair inconclusive, ELG1 genotoxic inactive, FLuc counter 6µM, NPC1 prom act inconclusive and Rab9 prom act inconclusive.

Screening data: PubChem BioAssay, National Center for Advancing Translational Sciences (NCATS)
